High-throughput results: PubChem BioAssay, National Center for Advancing Translational Sciences (NCATS)
Shown are actives, neighbours in structure and some others; about 3.8% of the full set was active somewhere.
IDH1 R132H inh = inhibitors of human mutant IDH1 R132H; O75874; IDH1-R132H enzyme, NADPH consumption, diaphorase/resazurin fluorescence; Potency, µM (series often up to 76.6 µM), most hits filed as inhibitors; hit rate 0.093% among 390,000; AID 602179; note: nearly all actives have a fitted effect of over 65% in size
Target sequence (O75874 whole entry R132H, stated change not applied): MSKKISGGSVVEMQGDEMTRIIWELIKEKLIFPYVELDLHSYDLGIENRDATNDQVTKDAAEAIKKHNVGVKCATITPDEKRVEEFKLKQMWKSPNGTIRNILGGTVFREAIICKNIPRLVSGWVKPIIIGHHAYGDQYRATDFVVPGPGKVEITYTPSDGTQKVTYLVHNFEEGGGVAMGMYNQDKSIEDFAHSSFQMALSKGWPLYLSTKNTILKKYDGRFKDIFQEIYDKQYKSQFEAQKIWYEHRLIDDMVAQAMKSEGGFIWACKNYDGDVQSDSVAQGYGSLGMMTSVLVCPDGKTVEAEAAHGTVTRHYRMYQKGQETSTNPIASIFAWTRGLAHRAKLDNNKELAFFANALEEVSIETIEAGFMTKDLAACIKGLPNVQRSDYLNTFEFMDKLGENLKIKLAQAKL
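IDH1-R132H (0.5 ug/mL) preincubated 30 min with compound, then NADPH (0.016 mM) and alpha-KG (2 mM) added; 80 min at RT, pH 7.5. Remaining NADPH coupled via diaphorase/resazurin to fluorescence (540/590 nm); concentration-response curves normalized to no-enzyme control.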
ELG1 DNA repair = blocks ELG1-dependent DNA repair in HEK293T cells | Potency, µM (series often up to 46.1 µM), usual class: inhibitors | HEK293T ELG1-luciferase reporter, luminescence, 16 h; DNA damage induced by 5-fluorouridine | hit rate 2.3% among 330,000 | AID 504467; note: nearly all actives have a fitted effect of over 55% in size
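Reporter activity after DNA damage by 5-fluorouridine is monitored. Compound-treated cells incubate 16 hr at 37 °C, then ONE-Glo is added for 30 min before luminescence reading.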
A549 viability = A549 cytotoxicity, counter-screen for Nrf2 inhibitors; A549 ARE-Fluc cells, CellTiter-Fluor viability, 18-24 h; Potency, µM (titrated, usually from 46 µM), usual class: inhibitors; hit rate 0.16% among 390,000; AID 504648
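Cytotoxicity counterscreen: CellTiter-Fluor fluorescence was measured in A549 ARE_Fluc cells after 18-24 h of compound exposure in a concentration series. The subsequent BugLite luminescent read reports ARE-luciferase activity.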
Nrf2 activator = activators of Nrf2 (ARE) signaling; AREc32 ARE-luciferase reporter (MCF7-derived line), luminescence, 24 h; Potency, µM (doses to about 46.1 µM), actives largely listed as activators; hit rate 0.31% among 410,000; AID 624171; note: nearly all actives have a fitted effect of over 65% in size
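For detection, Steady-Glo was added and plates sat 30 min at RT; before that, AREc32_Fluc cells grown overnight in OPTI-MEM/5% FBS had been treated with 23 nL compound for 24 hr at 37 deg C.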
Nrf2 block = inhibitors of Nrf2 signaling. A549 ARE-Fluc reporter, luciferase luminescence, 18-24 h. Potency, µM (titrated, usually from 46 µM), usual class: inhibitors. hit rate 2.1% among 360,000. AID 504444; note: nearly all actives have a fitted effect of over 60% in size
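In this cell-based qHTS, ARE-driven firefly luciferase in A549 cells reports Nrf2 activity; the luminescent signal after BugLite lysis is the measured value, with a prior CellTiter-Fluor read for cell health.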
A number is an active result; 0 = inactive; ? = inconclusive; - = not tested or not shown. Calls come from the whole dose curve; as a rule, active = well fitted curve in the direction sought with a large enough effect; inconclusive = small, poorly fitted or top-dose-only effect, or another doubt; inactive = no such curve, though single readings can be large; an effect the other way counts as inactive or inconclusive.

SMILES | IDH1 R132H inh | ELG1 DNA repair | A549 viability | Nrf2 activator | Nrf2 block
CC(=O)Nc1ccc(NC(=O)c2cc(-c3ccc(C)c(C)c3O)n[nH]2)cc1 | 0 | 0 | 0 | 0 | 0
CNc1snc(C)c1C(=O)OCC(=O)c1cc(F)ccc1OC | 0 | 0 | 0 | ? | 12µM
Cc1ccc(C(=O)n2nc(-c3ccco3)nc2NCc2cccs2)cc1 | 0 | - | 0 | 0 | 8.2µM
COc1ccccc1NC(=O)Nc1nc(CC(=O)NCc2c(F)cccc2F)cs1 | 0 | ? | ? | 0 | ?
CCOc1ccc(NC(=O)CSc2nnc3c(n2)[nH]c2ccc(S(=O)(=O)N(C)C)cc23)cc1 | - | - | 0 | - | 0
Cc1ccc(CSCCNC(=O)c2ccc(Cl)c(S(=O)(=O)N3CCOCC3)c2)cc1 | 0 | 23.1µM | 0 | 0 | ?
Cc1ccc(NC(=O)COc2cccc(C)c2C)cc1S(=O)(=O)N1CCCCCC1 | 0 | 0 | 0 | 0 | 26µM
COc1ccc(/C=N/Nc2nc(C)cc(-c3ccccc3)n2)cc1OC | 0 | ? | 0 | 0 | 23.1µM
Cc1cccc(C(=O)NNC2=C(C(=O)C(F)(F)F)CCC2)c1O | 0 | 20.6µM | ? | 0 | ?
Cc1ccc(-c2onc(C)c2C)cc1S(=O)(=O)N1CCOc2ccccc21 | 0 | 0 | 0 | 0 | ?
Cc1ccc(NC(=O)c2cc(-c3ccccc3)nn2-c2ccccc2)cc1 | 0 | ? | 0 | 0 | 0
COc1ccc(C(=O)c2sc3nc(C)cc(-c4cccs4)c3c2N)cc1OC | 0 | ? | 0 | 0 | 10µM
c1ccc(-c2nc(N3CCOCC3)c3ccccc3n2)nc1 | 0 | 16µM | 0 | 0 | 0
Cc1ccc(C(=O)NCCN(C)C)c(C)c1 | 0 | 0 | 0 | 0 | 0
CCC(=O)N1CCCc2cc(S(=O)(=O)N3CCC(C(=O)Nc4ccccc4CC)CC3)ccc21 | 0 | - | 0 | 0 | -
O=C(Nc1nccs1)C1CCCN(S(=O)(=O)c2cccc3cccnc23)C1 (stereo not drawn) | 0 | 23.1µM | 0 | 0 | ?
CCN(CC(=O)Nc1ccccc1OC)Cc1csc(CC(=O)Nc2ccc(C)cc2)n1 | 0 | 9.2µM | 0 | 0 | 0
CCCn1c(-c2ccc(S(=O)(=O)N3CCOCC3)cc2)csc1=Nc1ccc(OCC)cc1 | 0 | - | 0 | 0 | ?
CCN1CCN(c2nc(-c3ccccn3)nc3ccccc23)CC1 | 0 | ? | 0 | 0 | 0
CCOC(=O)c1sc2nc(C)nc(Nc3ccccc3)c2c1C | 0 | 0 | 0 | 0 | 0
COc1cc(/C=C2\SC(=S)N(NC(=O)c3ccncc3)C2=O)ccc1O | 0 | 0 | 21µM | 0 | ?
COc1ccc(C)cc1NC(=O)C(=O)NCCc1csc2nc(-c3ccccc3F)nn12 | 0 | - | 0 | 0 | -
O=C(Nc1nc2ccc(F)cc2s1)c1cccs1 | 0 | ? | 0 | ? | ?
Cc1cc(C)cc(C(=O)N2CC(=O)Nc3ccc(C)cc3C2c2ccccc2)c1 (stereo not drawn) | ? | - | 0 | 0 | ?
CCN1CCN(c2ccc(S(=O)(=O)N3CCOCC3)cc2NC(=O)c2sccc2C)CC1 | 0 | 0 | 0 | 0 | 0
SMILES | IDH1 R132H inh | ELG1 DNA repair | A549 viability | Nrf2 activator | Nrf2 block
O=C1C(Nc2ccccc2)=C(N2CCCCC2)C(=O)c2ccccc21 | 0 | ? | 0 | 0 | 0
COc1ccc(Oc2nc(-c3ccccn3)nc3ccccc23)cc1 | 0 | 9.2µM | 0 | 0 | 0
COc1ccc(NC(=O)C(C)n2nc(-c3ccc(C)c(C)c3)ccc2=O)cc1OC (stereo not drawn) | 0 | - | 0 | 0 | 0
CSc1nccc(-c2cc(Cl)sc2Cl)n1 | 0 | 0 | 0 | 11.2µM | -
O=S(=O)(c1ccc2c(c1)OCCO2)N1CCN(S(=O)(=O)c2cccs2)CC1 | - | - | 0 | - | 0
O=C(CCl)N(c1ccccc1)c1c[nH]c2ccccc12 | 0 | 21µM | 0 | ? | 0
CCc1ccc(NC(=O)Nc2ccc3c(c2)N(C)C(=O)CS3)cc1 | 0 | ? | 0 | 0 | 16.4µM
CC(NC(=O)C1CC=CCC1C(=O)O)C1CC2CCC1C2 (stereo not drawn) | 0 | 0 | 0 | 0 | 0
COc1ccc(NC(=O)CSc2ncc(-c3ccc(F)cc3)n2Cc2ccco2)cc1 | 0 | ? | 0 | 0 | 15.8µM
CN(CC(=O)Nc1ccc(F)cc1)C(=O)c1cc(-c2cccs2)nn1-c1ccccc1 | 0 | ? | 0 | 0 | 0
CC(C)C(OC(=O)c1oc2ccccc2c1CSC1CCCCC1)C(=O)NC(N)=O (stereo not drawn) | - | 0 | - | - | -
CC(=O)c1ccc(-c2ccc(-c3cc(=O)oc4c(C(C)C)ccc(C)c34)cc2)cc1 | 0 | ? | 0 | 0 | 23µM
CCc1ccc(/C=C/c2c[nH]c3ccccc23)[n+](CC)c1 | 0 | 0 | ? | 0 | 6.5µM
CSc1ncccc1C(=O)Nc1nc2ccc(Oc3ccccc3)cc2s1 | 0 | ? | 0 | 0 | 10µM
COc1ccc(CNc2ncnc3nc[nH]c23)cc1OC | - | - | ? | - | 0
COc1cccc(-c2nc(NCc3ccccc3)c3ccccc3n2)c1O | 0 | 0 | 0 | 0 | ?
Cc1ccc(COC(=O)c2nn(C)c(=O)c3ccccc23)cc1 | 0 | ? | 0 | 0 | 23µM
O=C(Nc1nccs1)c1cc(N2CCOCC2)nc2ccccc12 | 0 | 18.4µM | 0 | 0 | 0
Cc1ccc(-c2nnc(SCC(=O)N(CC(C)C)c3c(N)n(Cc4ccccc4)c(=O)[nH]c3=O)n2N)cc1 | 0 | 0 | 0 | 0 | 0
Cc1cc(C)nc(NC(=NCCc2c[nH]c3ccccc23)NC(=O)Nc2cccc([N+](=O)[O-])c2)n1 | 0 | 5.17µM | 0 | 0 | 0
O=C(NN/C(=N/S(=O)(=O)c1ccc(Cl)cc1)c1ccccc1)c1cccc(Cl)c1 | 0 | ? | 0 | 4.47µM | ?
O=C(Cc1ccc(Cl)cc1)NCCc1c[nH]c2ccccc12 | 0 | - | 0 | 0 | 0
Cc1ccc(-n2nc3c4c(cccc4c2=O)-c2ccccc2-3)cc1 | 0 | 0 | 16.4µM | 0 | ?
COC(=O)c1cccc(NC(=O)NC(=O)c2ccc(Cl)cc2)c1 | 0 | ? | 0 | 0 | 10µM
Cc1ccc2c(=O)cc(CSc3ccccc3)[nH]c2c1C | 0 | - | 0 | 0 | -
